From PubChem
Pf growth 48h = inhibits P. falciparum growth in the first generation, 48 h | AID 504832 | 310,000 tested, 5.9% active | Potency, µM (series often up to 28.7 µM), for inactives: top-dose activity change, negative = inhibition, usual class: inhibitors | P. falciparum luciferase growth in erythrocytes, 48 h; also: % is scaled to controls: 0 for no effect and ±100 for the full control effect
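Compounds are pin-transferred into medium, infected erythrocytes (2% hematocrit, 0.1% parasitemia final) are added, and plates sit one parasite generation at 37 C in 5% CO2. Detection reagent is then added and luminescence measured.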
Sm TGR block = S. mansoni TGR enzyme inhibition | 360,000 tested, 3% active | Potency, µM (top dose mostly 114 µM), for the others: at the top dose activity change, negative = inhibition, usual class: inhibitors | AID 485364 | Q962Y6 | purified TGR, DTNB reduction, TNB absorbance 405 nm; also: % is scaled to controls: 0 for no effect and ±100 for the full control effect; nearly all actives have a fitted effect of over 60% in size
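TGR 20 nM + NADPH 100 uM (dispensed conc.), cpd preinc 15 min RT; start with NADPH (500 uM addition) then DTNB (15 mM addition). Kinetic TNB absorbance, 405 nm filter. Four-parameter Hill fit across titration.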
SARS PLP yeast = blocks SARS-CoV papain-like protease in a yeast assay. Potency, µM (top dose mostly 32.9 µM), without a hit: at the highest dose activity, positive = growth rescue, most hits filed as activators. S. cerevisiae expressing SARS-CoV PLpro, growth rescue. 330,000 tested, 0.19% active; calls by dose curve; also: 0% is about no effect; nearly all actives have a fitted effect of over 55% in size
AmpC no deterg = inhibitors of E. coli AmpC beta-lactamase without detergent; P00811; AmpC nitrocefin hydrolysis, absorbance 480 nm, 0.0001% Triton; Potency, µM (titrated, usually from 57.1 µM), for the others: top-dose activity change, negative = inhibition, most hits filed as inhibitors; 330,000 tested, 0.52% active;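 also: plate controls were no compound for no effect and no enzyme for full effect; nearly all actives have a fitted effect of over 20% in size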
Target sequence (P00811 whole entry, looked up): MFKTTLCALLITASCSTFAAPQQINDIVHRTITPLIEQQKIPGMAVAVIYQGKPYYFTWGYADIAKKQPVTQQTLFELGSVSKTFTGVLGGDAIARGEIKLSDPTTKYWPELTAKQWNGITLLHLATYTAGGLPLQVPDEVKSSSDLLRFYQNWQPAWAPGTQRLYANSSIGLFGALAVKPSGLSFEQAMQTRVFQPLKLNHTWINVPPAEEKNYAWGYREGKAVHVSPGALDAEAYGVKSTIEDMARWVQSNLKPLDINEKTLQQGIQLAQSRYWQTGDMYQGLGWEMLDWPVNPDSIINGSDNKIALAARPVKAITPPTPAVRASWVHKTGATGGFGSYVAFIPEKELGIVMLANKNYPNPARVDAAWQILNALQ
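AmpC (5.3 nM in the dispensed reagent) in 20 mM phosphate pH 7.0 with 0.01% (detergent screen) or 0.0001% Triton X-100 was preincubated with compounds for 15 min at room temperature. Nitrocefin was then added from an 800 uM solution, and hydrolysis was followed at 480 nm.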
Pf growth 96h = inhibits malaria parasite growth, 96 h; P. falciparum luciferase reporter growth, 96 h; 320,000 tested, 6.9% active; Potency, µM (highest dose often 28.7 µM), for the others: at the highest dose activity change, negative = inhibition, hits mostly inhibitors; also: % is scaled to controls: 0 for no effect and ±100 for the full control effect
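P. falciparum expressing integrated firefly luciferase grown in erythrocytes (2% hematocrit, 0.05% parasitemia final) with compounds for 96 hours at 37 C, 5% CO2. Growth inhibition read as loss of luminescence after adding luciferase detection reagent.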
AmpC detergent = AmpC beta-lactamase inhibition with detergent present. 370,000 tested, 0.041% active. AmpC hydrolysis of nitrocefin, absorbance 480 nm, 0.01% Triton. Potency, µM (doses to about 114 µM), without a hit: at the top dose activity change, negative = inhibition, usual class: inhibitors. P00811;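 also: 0% = no-compound wells and -100% = no-enzyme wells; nearly all actives have a fitted effect of over 25% in size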
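20 mM phosphate pH 7.0 + 0.01% (detergent screen) or 0.0001% Triton X-100; 5.3 nM AmpC reagent; cpd preinc 15 min RT; nitrocefin (800 uM stock) to start; A480 q20 s × 4 min; Activity was normalised to no-enzyme and no-compound control wells.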
Numbers without * were called inactive; ? = inconclusive; · = no result shown; [ ] = dose if it differs, or a comment. The list is not random: actives were taken first. Their share in the collection is about 12%. Unless noted, calls follow the shape of the dose curve; as a rule, active = well fitted curve in the direction sought with a large enough effect; inconclusive = small, poorly fitted or top-dose-only effect, or another doubt; inactive = no such curve, though single readings can be large; an effect the other way counts as inactive or inconclusive. Potency is read from the fitted curve at half-maximal effect.

SMILES	Pf growth 48h	Sm TGR block	SARS PLP yeast	AmpC no deterg	Pf growth 96h	AmpC detergent
CCOc1ccccc1C(=O)Nc1ccc2nc3c(c(Nc4ccc(OC)c(OC)c4)c2c1)CCCC3	·	-5.7%	·	·	·	1.9%
Cc1ccc(NC(=O)CN(C)C(=O)COC(=O)COc2ccc(C#N)cc2)cc1	1.9%	1.0%	6.8%	-1.4%	11.7%	-8.4%
COc1cccc2cc(C(=O)CS(=O)(=O)c3ccc(Cl)cc3)c(=O)oc12	28.2%	?	-0.5%	15.8µM*	-2.9%	3.6%
COc1ccc(N2CCC(CNC(=S)Nc3cc(C)cc(C)c3)C2)cc1 (stereo not drawn)	9.28µM*	-0.2%	9.5%	-37.8%	?	3.2%
CN(CCO)c1cc(N2CCCCC2)c2nonc2c1[N+](=O)[O-]	-3.7%	17.8µM*	1.5%	-27.1%	?	3.9%
Cc1cccc(NC(=O)CSc2nc3ccccc3nc2N2CC(C)OC(C)C2)c1 (stereo not drawn)	?	9.1%	-3.5%	87.5%	9.28µM*	-2.2%
COc1ccc(NC(=O)c2c(NCc3cccs3)sc3c2CCC(C)C3)c(OC)c1 (stereo not drawn)	·	-7.8%	·	·	·	17.4%
CCOC(=O)c1c(NC(=O)CN2C(=O)NC3(CCCCC3)C2=O)sc(C)c1-c1ccc(C)cc1	14.7µM*	0.0%	6.3%	-26.8%	9.28µM*	-9.0%
CN(CCC#N)C(=O)COC(=O)c1c2c(nc3ccccc13)/C(=C/c1ccco1)CC2	12.1%	10µM*	-30.1%	66.6%	-34.1%	-10.8%
COc1ccc(CCn2c(C(C)C)nc3oc4ccccc4c(=O)c3c2=O)cc1	8.28µM*	-1.7%	-0.6%	3.5%	6.57µM*	0.7%
Cc1ccc(NC(=O)c2cccc(N3C(=O)C4C5CCC(C5)C4C3=O)c2)c(C)c1 (stereo not drawn)	10.4µM*	0.8%	9.9%	8.8%	16.5%	8.3%
COc1ccc(C(=O)NCC(=O)OCc2ccc(Cl)cc2Cl)cc1OC	?	1.3%	-1.2%	4.0%	?	1.3%
S=c1[nH]cnc2scc(-c3ccccc3)c12	?	-22.2%	?	-38.4%	0.329µM*	-11.3%
CC(C)(C)C1CCC2(CC1)SCC(=O)N2c1ccccc1 (stereo not drawn)	11.7µM*	17.8%	-0.9%	-14.5%	95.0%	9.0%
Cc1cc2c(cc1C)NC(CC(=O)Nc1ccccc1SC(F)(F)F)C(=O)N2 (stereo not drawn)	·	1.3%	·	·	·	6.9%
Cc1ccc(NC(=O)CSc2nn(-c3ccccc3)c(=S)s2)cc1S(=O)(=O)N(C)C	?	-1.2%	0.3%	28.2µM*	3.29µM*	-18.5%
CC(=O)c1cccc(NC(=O)c2ccc(N(C)S(=O)(=O)c3ccc(C)cc3)cc2)c1	?	3.7%	-1.2%	-31.3%	8.28µM*	4.2%
COc1ccc(C(C(=O)NC2CCCCC2)N(C(=O)Cc2c[nH]c3ccccc23)c2ccccc2C)cc1OC (stereo not drawn)	?	3.2%	0.4%	30.1%	13.1µM*	?
COc1cccc(CN2CC(C(=O)NCc3ccc(C)o3)CCC2=O)c1 (stereo not drawn)	4.0%	?	-1.0%	-1.0%	0.5%	?
CCC(C)(C)n1nnnc1C(C(C)C)N(CCCO)Cc1cc2cc(C)ccc2[nH]c1=O (stereo not drawn)	?	-7.0%	5.9%	55.1%	13.1µM*	-8.8%
CCc1nc2ccc(C(=O)N3CCN(c4ccc(Cl)cc4)CC3)cc2nc1CC	-9.8%	0.0%	-6.7%	127.3%	5.22µM*	-6.2%
Cc1ccc(S(=O)(=O)Nc2cccc(-c3ccc(N4CCCCC4)nn3)c2)s1	·	1.3%	·	·	·	12.8%
Cc1c(F)cccc1NS(=O)(=O)c1cccs1	·	9.5%	·	·	·	1.9%
CCOc1ccc(C2C(C(=O)Nc3ccccc3C)=C(C)Nc3nnnn32)cc1 (stereo not drawn)	·	-1.0%	·	·	·	25.9%
COc1ccc(CNC(=O)CCn2cccn2)cc1	·	7.6%	·	·	·	6.8%
SMILES	Pf growth 48h	Sm TGR block	SARS PLP yeast	AmpC no deterg	Pf growth 96h	AmpC detergent
COc1ccc(C2CC(c3ccc4ccccc4c3)=NN2C(=O)CN2CCC(C(N)=O)CC2)cc1 (stereo not drawn)	?	5.3%	2.2%	267.4%	?	4.6%
Oc1cccnc1CCc1ccccc1	15.9%	-11.9%	-0.9%	-16.1%	-16.5%	-5.3%
CC(=O)Nc1cccc2ncccc12	17.3%	6.4%	11.4%	-9.0%	4.15µM*	?
NC(=Nc1ccccc1)Nc1ccccc1	-0.7%	-0.8%	0.5%	-7.4%	?	6.5%
Cn1ccc2cc(S(=O)(=O)N3CCC(C(=O)NCCc4ccccc4)CC3)ccc21	·	-3.0%	·	·	·	-5.9%
Cc1cccc(Cn2c(C)nc3c(N)c(C)c(C)cc32)c1	10.4µM*	-1.4%	3.1%	98.7%	?	-13.9%
COc1ccc(Cn2c(O)c(/C=N/NC(=O)c3ccncc3)c(=O)[nH]c2=O)cc1	13.0%	?	10.5%	-49.9%	18.8%	-0.7%
CCN(CC)c1ccc2cc(-c3nc(-c4cccs4)no3)c(=O)oc2c1	·	0.1%	·	·	·	22.5%
C/C(=N\NC(=O)c1cc(-c2cccc(OC(C)C)c2)nc2ccccc12)c1cccnc1	?	1.8%	6.3%	-25.4%	13.1µM*	?
Cc1ccc(C2N(C)c3ccccc3-c3nc4ccccc4n32)o1 (stereo not drawn)	·	-14.6%	-23.7%	-33.5%	3.7µM*	?
N#CCC(=O)N/N=C/c1ccc(OS(=O)(=O)c2ccccc2)cc1	?	6.8%	1.6%	?	17.6%	1.3%
CC(C)NC(=O)NC(=O)COC(=O)/C=C/c1ccccc1[N+](=O)[O-]	0.9%	-17.6%	0.3%	-10.9%[11.4 µM]	21.1%	?
COc1cc(/C=C2/C(=O)N(c3ccc(Br)cc3)N=C2C)cc(OC)c1OC	0.0%	14.2%	-3.2%	49.5%	26.3%	-1.0%
COc1cccc(OCc2cc(C(=O)N(C)CCC3CCCCO3)no2)c1 (stereo not drawn)	6.7%	8.2%	1.6%	115.7%	?	?
CCN(Cc1ccncc1)Cc1cn[nH]c1-c1cc(OC)c(OC)c(OC)c1	?	-15.2%	1.2%	1.1%	9.28µM*	-6.2%
COc1ccc2cc(C(=O)NCc3ccccc3)c(=Nc3ccc(C(=O)O)cc3)oc2c1	?	-1.1%	1.8%	-18.2%	0.415µM*	0.5%
COc1ccc(CCNC(=O)Cn2nnc(-c3ccc(N(C)C)cc3)n2)cc1OC	24.4%	-0.8%	-0.6%	7.5%	4.15µM*	-1.4%
COc1ccc(C2=NOC(Cn3nc(C(=O)NCc4ccc(OC(F)(F)F)cc4)cc3-c3ccccc3)C2)cc1 (stereo not drawn)	10.4µM*	0.4%	7.0%	-22.4%	-20.1%	-11.8%
